The source made the active and inactive calls.
Tests used:
[1] = adipocyte viability effects, profiling panel, cell-based, 3T3-L1 adipocytes, calcein-AM fluorescence, 48 h, basal (AID 1163); details: 3T3-L1 adipocytes viability, higher = more signal
[2] = HepG2 cell viability effects, profiling panel, calcein-AM fluorescence, 48 h, basal (AID 1164); details: higher = more signal
[3] = MM1S cell viability effects, profiling panel, calcein-AM fluorescence, 48 h, basal (AID 1165); details: higher = more signal;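 also: viability of MM1S multiple myeloma cells under basal unstimulated conditions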
[4] = basal RPMI8226 viability, no added stimulus, profiling panel, cell-based, calcein-AM fluorescence, 48 h, PK04 Diversity Set (AID 1166); details: RPMI8226 myeloma viability, higher = more signal;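 also: cells grown under basal conditions without added stimulus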
[5] = basal HepG2 mitochondrial membrane potential changes, profiling panel, cell-based, JC-1 fluorescence, 24 h, 100 nL compound (AID 1167); details: higher = more signal
[6] = basal 3T3-L1 adipocyte mitochondrial potential changes, profiling panel, cell-based, JC-1 fluorescence, 3T3-L1 adipocytes, 24 h, 100 nL compound (AID 1168); details: JC-1 mitochondrial fluorescence, higher = more signal, called active from +8 up or from −8 down
[7] = basal RPMI8226 mitochondrial membrane potential changes, profiling panel, cell-based, JC-1 fluorescence, 24 h, 100 nL compound (AID 1169); details: RPMI8226 myeloma, JC-1 mitochondrial potential fluorescence, higher = more signal
[8] = basal MM1S mitochondrial membrane potential changes, profiling panel, cell-based, JC-1 fluorescence, 24 h, 100 nL compound (AID 1170); details: higher = more signal
[9] = A549 lung cancer cell viability effects, profiling panel, resazurin fluorescence, 24 h, PK04 Diversity Set (AID 1171); details: higher = more signal, called active from +8 up or from −8 down
[10] = HepG2 liver cancer cell viability effects, profiling panel, resazurin fluorescence, 24 h, PK04 Diversity Set (AID 1172); details: higher = more signal
[11] = basal S. cerevisiae growth modulation, no modifier, primary screen, OD600, strain BY4716, 24 h, basal condition (AID 1173); details: OD600, 24 h, higher = more signal, called active from +8 up or from −8 down
[12] = MM1S myeloma cell viability, profiling panel, resazurin fluorescence, basal, 24 h, PK04 Diversity Set (AID 1174); details: higher = more signal, called active from +8 up or from −8 down;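 also: MM1S multiple myeloma cell line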
[13] = target: Dihydroorotate dehydrogenase (quinone), mitochondrial (Plasmodium falciparum (isolate 3D7)) (UniProt Q08210); experiment: PfDHODH enzyme inhibitors, primary screen, biochemical, C-terminal His tag, absorbance 600 nm (AID 1175); details: DCIP absorbance 600 nm, higher = more signal, called active from +8 up or from −8 down;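 also: recombinant parasite enzyme with a five histidine tag at its C terminus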
Dihydroorotate dehydrogenase (quinone), mitochondrial (Plasmodium falciparum (isolate 3D7)), sequence (Q08210 whole entry, looked up): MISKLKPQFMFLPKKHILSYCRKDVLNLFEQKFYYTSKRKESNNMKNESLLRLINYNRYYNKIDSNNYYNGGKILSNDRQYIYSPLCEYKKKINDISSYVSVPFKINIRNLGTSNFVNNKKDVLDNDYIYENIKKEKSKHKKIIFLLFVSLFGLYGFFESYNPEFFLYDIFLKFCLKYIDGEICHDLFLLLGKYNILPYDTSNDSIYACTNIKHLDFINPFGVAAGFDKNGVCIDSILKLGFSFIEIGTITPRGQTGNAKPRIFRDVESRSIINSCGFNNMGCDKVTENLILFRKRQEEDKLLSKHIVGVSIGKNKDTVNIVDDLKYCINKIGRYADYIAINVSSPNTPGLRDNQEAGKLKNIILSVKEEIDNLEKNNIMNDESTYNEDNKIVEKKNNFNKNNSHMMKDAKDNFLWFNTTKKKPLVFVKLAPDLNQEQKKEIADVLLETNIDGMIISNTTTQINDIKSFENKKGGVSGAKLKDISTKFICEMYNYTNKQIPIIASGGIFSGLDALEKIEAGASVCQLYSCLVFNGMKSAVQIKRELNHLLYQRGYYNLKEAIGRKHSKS

[14] = S. cerevisiae RM11-1a growth modifiers, primary screen, strain RM11-1a, OD600, basal, 24 h (AID 1177); details: OD600, 24 h, higher = more signal, called active from +8 up or from −8 down;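 also: cultures grown under basal conditions with no added stressor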
[15] = E. coli acrAB mutant growth effects, primary screen, E. coli filamentation inducers, strain DRC39, OD650, 24 h (AID 1178); details: higher = more signal, called active from +8 up or from −8 down;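 also: growth measured as culture turbidity by optical density at 650 nm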
[16] = E. coli acrAB mutant growth effects, primary screen, E. coli filamentation inducers, strain DRC39, OD650, 48 h (AID 1179);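 also: screen aims at cell division blockers that make cells filament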; details: E. coli DRC39 delta-acrAB growth, higher = more signal, called active from +8 up or from −8 down
[17] = RPMI8226 myeloma cell viability, profiling panel, resazurin fluorescence, basal, 24 h, PK04 Diversity Set (AID 1180); details: higher = more signal;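 also: RPMI8826 multiple myeloma cell line at 5000 cells per well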
[18] = target: E3 ubiquitin-protein ligase XIAP (Homo sapiens) (UniProt P98170); experiment: XIAP binders, primary screen, biophysical, small-molecule microarray, fluorescence 635 nm (AID 1181); details: small-molecule microarray binding, higher = more signal;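 also: score merges 667 nm emission and signal to noise over triplicate slides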
E3 ubiquitin-protein ligase XIAP (Homo sapiens), sequence (P98170 whole entry, looked up): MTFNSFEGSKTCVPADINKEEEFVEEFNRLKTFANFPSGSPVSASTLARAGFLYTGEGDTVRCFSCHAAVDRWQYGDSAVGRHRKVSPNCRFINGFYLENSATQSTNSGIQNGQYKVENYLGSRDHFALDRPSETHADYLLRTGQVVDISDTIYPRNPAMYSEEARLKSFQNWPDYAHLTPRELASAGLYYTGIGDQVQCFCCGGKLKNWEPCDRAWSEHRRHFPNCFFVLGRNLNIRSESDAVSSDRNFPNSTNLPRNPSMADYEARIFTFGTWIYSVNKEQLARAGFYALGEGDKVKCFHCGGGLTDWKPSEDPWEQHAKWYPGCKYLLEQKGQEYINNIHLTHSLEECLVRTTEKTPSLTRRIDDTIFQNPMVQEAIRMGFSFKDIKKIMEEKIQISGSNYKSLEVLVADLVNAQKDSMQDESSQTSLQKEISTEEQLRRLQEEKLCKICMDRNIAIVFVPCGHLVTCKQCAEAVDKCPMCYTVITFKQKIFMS

[19] = test system: XIP peptide (Xip251-270) binding; experiment: small-molecule binders of XIP peptide, primary screen, biochemical, small-molecule microarray, fluorescence 635/667 nm, 0.1 µg/mL protein (AID 1182); details: fluorescent protein binding, 635 nm, higher = more signal, called active from +8 up or from −8 down
XIP peptide (Xip251-270) = experiment: small-molecule binders of XIP peptide, primary screen, biochemical, small-molecule microarray, fluorescence 635/667 nm, 0.5 µg/mL protein (AID 1183); details: small-molecule microarray binding, fluorescence 635 nm; higher = more signal

O=C(NO)[C@]1(Cc2ccccc2)N=C(c2ccc(OCCCO)cc2)O[C@@H]1c1ccccc1
z-score [1]: 1.33
z-score [2]: 1.18
z-score [3]: 1.87
z-score [4]: -0.459
z-score [5]: 1.59
z-score [6]: 1.3 (inactive)
z-score [7]: -0.737
z-score [8]: 1.02
z-score [9]: 1.02 (inactive)
z-score [10]: 1.47
z-score [11]: -2.78 (inactive)
z-score [12]: 1.41 (inactive)
composite z-score [13]: 0.461 (inactive)
z-score [14]: -4.43 (inactive)
z-score [15]: 2.26 (inactive)
z-score [16]: 2.18 (inactive)
z-score [17]: 0.963
composite z-score [18]: 0.0402
composite z-score [19]: -0.592 (inactive)
composite z-score (XIP peptide (Xip251-270)): -1.32

CC(C)(C)OC(=O)CC[C@]1(C(=O)NCc2ccccc2)COC(c2ccc(OCCCO)cc2)=N1
z-score [1]: 0.978
z-score [2]: -0.346
z-score [3]: 0.614
z-score [4]: 0.554
z-score [5]: -0.0474
z-score [6]: 0.186 (inactive)
z-score [7]: -0.291
z-score [8]: 0.931
z-score [9]: 1.72 (inactive)
z-score [10]: 0.931
z-score [11]: -1.67 (inactive)
z-score [12]: 1.65 (inactive)
composite z-score [13]: -1.28 (inactive)
z-score [14]: -1.23 (inactive)
z-score [15]: 1.38 (inactive)
z-score [16]: 0.233 (inactive)
z-score [17]: 1.57
composite z-score [18]: 0.141
composite z-score [19]: 1.45 (inactive)
composite z-score (XIP peptide (Xip251-270)): 0.0144

COC(=O)C1=CC(c2ccc(CO)cc2)=CC(C2CC2)N(C)C=C1C(=O)OC (stereo not given)
z-score [1]: 1.31
z-score [2]: 0.295
z-score [3]: 1.07
z-score [4]: -0.503
z-score [5]: 1.47
z-score [6]: 0.935 (inactive)
z-score [7]: 0.515
z-score [8]: 1.12
z-score [9]: 0.419 (inactive)
z-score [10]: 0.578
z-score [11]: -2.82 (inactive)
z-score [12]: 0.833 (inactive)
composite z-score [13]: -0.782 (inactive)
z-score [14]: -3.29 (inactive)
z-score [15]: 0.983 (inactive)
z-score [16]: 1.28 (inactive)
z-score [17]: 0.842
composite z-score [18]: -0.0388
composite z-score [19]: 1.8 (inactive)
composite z-score (XIP peptide (Xip251-270)): -0.407

C=CCN1C(=O)[C@@]2(O[C@@H](CCn3cc(CCO)nn3)[C@H]([Si](C)(C)c3ccc(OC)cc3)[C@H]2C)c2cc(NC(=O)c3ccc(OC)cc3)ccc21
z-score [1]: 1.2
z-score [2]: -0.408
z-score [3]: -2.91
z-score [4]: -3.3
z-score [5]: 0.978
z-score [6]: 0.659 (inactive)
z-score [7]: -0.925
z-score [8]: 0.212
z-score [9]: -1.27 (inactive)
z-score [10]: -0.322
z-score [11]: -4.11 (inactive)
z-score [12]: -1.55 (inactive)
composite z-score [13]: -0.118 (inactive)
z-score [14]: 0.901 (inactive)
z-score [15]: 1.55 (inactive)
z-score [16]: 1 (inactive)
z-score [17]: -1.51
composite z-score [18]: -0.168
composite z-score [19]: -0.025 (inactive)
composite z-score (XIP peptide (Xip251-270)): 0.442

C=CCNC(=O)[C@@H]1[C@H]2C(=O)O[C@H](c3ccccc3)[C@H](c3ccccc3)N2[C@H](c2ccc(O)cc2)[C@@]12C(=O)Nc1ccc(C#Cc3ccc(OC)cc3)cc12
z-score [1]: 1.12
z-score [2]: -2.27
z-score [3]: -2.63
z-score [4]: -4.22
z-score [5]: -2.39
z-score [6]: 2.94 (inactive)
z-score [7]: -1.16
z-score [8]: -0.975
z-score [9]: -1.58 (inactive)
z-score [10]: -0.322
z-score [11]: -0.267 (inactive)
z-score [12]: -1.64 (inactive)
composite z-score [13]: -1.35 (inactive)
z-score [14]: -0.411 (inactive)
z-score [15]: -0.071 (inactive)
z-score [16]: 0.773 (inactive)
z-score [17]: -3.89
composite z-score [18]: -0.0932
composite z-score [19]: 0.507 (inactive)
composite z-score (XIP peptide (Xip251-270)): 0.543

CCOC(=O)C[C@H]1[C@H](OC(=O)c2ccc(C(=O)c3ccccc3)cc2)[C@@H](NC(=O)Cc2ccc(OC)cc2)c2cc(OCCCO)ccc2N1C(=O)Cc1ccc(OC)cc1
z-score [1]: 0.234
z-score [2]: 0.398
z-score [3]: 0.856
z-score [4]: -0.481
z-score [5]: 2.05
z-score [6]: 0.755 (inactive)
z-score [7]: -0.131
z-score [8]: 0.356
z-score [9]: 1.54 (inactive)
z-score [10]: 0.964
z-score [11]: -1.99 (inactive)
z-score [12]: 0.0905 (inactive)
composite z-score [13]: 0.735 (inactive)
z-score [14]: -1.05 (inactive)
z-score [15]: 1.74 (inactive)
z-score [16]: 1.06 (inactive)
z-score [17]: 0.678
composite z-score [18]: 0.0871
composite z-score [19]: 0.608 (inactive)
composite z-score (XIP peptide (Xip251-270)): 0.0768

CC(C)C(=C=CC[C@@H](O)c1ccc(CO)o1)CCO
z-score [1]: -0.266
z-score [2]: 0.719
z-score [3]: 0.288
z-score [4]: 0.889
z-score [5]: 0.919
z-score [6]: 0.556 (inactive)
z-score [7]: 0.304
z-score [8]: 0.501
z-score [9]: 1.37 (inactive)
z-score [10]: 1.32
z-score [11]: -1.13 (inactive)
z-score [12]: 1.07 (inactive)
composite z-score [13]: -0.669 (inactive)
z-score [14]: -0.332 (inactive)
z-score [15]: 2.09 (inactive)
z-score [16]: 1.39 (inactive)
z-score [17]: 1.18
composite z-score [18]: -0.0036
composite z-score [19]: 0.676 (inactive)
composite z-score (XIP peptide (Xip251-270)): -0.514

CCOC(=O)C[C@H]1[C@H](OC(=O)c2ccc(-c3ccccc3)cc2)[C@@H](NC(=O)c2ccccc2)c2cc(OCCCO)ccc2N1C(=O)c1ccccc1
z-score [1]: 1.54
z-score [2]: -0.159
z-score [3]: 1.11
z-score [4]: -0.132
z-score [5]: 3.28
z-score [6]: 0.318 (inactive)
z-score [7]: 0.709
z-score [8]: 1.38
z-score [9]: -0.325 (inactive)
z-score [10]: 0.643
z-score [11]: -1.34 (inactive)
z-score [12]: 1.83 (inactive)
composite z-score [13]: 0.594 (inactive)
z-score [14]: -1.37 (inactive)
z-score [15]: 1.76 (inactive)
z-score [16]: 1 (inactive)
z-score [17]: 0.815
composite z-score [18]: -0.0351
composite z-score [19]: 0.358 (inactive)
composite z-score (XIP peptide (Xip251-270)): -0.206

C=CCN1C(=O)[C@]2(O[C@H](CCn3cc([C@H](O)c4ccccc4)nn3)[C@@H]([Si](C)(C)c3ccc(OC)cc3)[C@@H]2C)c2cc(N3CCOC3=O)ccc21
z-score [1]: 3.08
z-score [2]: -0.812
z-score [3]: -1.98
z-score [4]: -2.86
z-score [5]: 3.15
z-score [6]: 2.62 (inactive)
z-score [7]: -0.906
z-score [8]: -0.286
z-score [9]: -2.25 (inactive)
z-score [10]: -1.22
z-score [11]: -0.506 (inactive)
z-score [12]: -0.72 (inactive)
composite z-score [13]: -0.175 (inactive)
z-score [14]: 0.58 (inactive)
z-score [15]: 1.84 (inactive)
z-score [16]: 1.06 (inactive)
z-score [17]: -1.23
composite z-score [18]: -0.0721
composite z-score [19]: 0.865 (inactive)
composite z-score (XIP peptide (Xip251-270)): -0.0533

— PubChem BioAssay
